The nature of test [1]: NCI Yeast Anticancer Drug Screen. Data for the rad50 strain (AID 155).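 Further: 0% = growth of vehicle-only cultures of the same strain.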 The settings on record: S. cerevisiae rad50 strain growth inhibition; at 50.0 µM; stronger effect = higher value. Put shortly: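 Relative growth inhibition (compound vs vehicle) was measured in yeast with a defined repair-gene alteration.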
A short description of test [2]: NCI Yeast Anticancer Drug Screen. Data for the mec2-1 strain (AID 157). The note with it: S. cerevisiae mec2-1 strain, at 50.0 µM, stronger effect = higher value. Put shortly:
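mec2-1 yeast strain, carrying an alteration in DNA damage repair or cell cycle control, was exposed to compounds; growth inhibition was measured relative to vehicle-treated controls.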

Test [3] can be described thus: NCI Yeast Anticancer Drug Screen. Data for the sgs1 mgt1 strain (AID 161).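 Further: 0% = growth of cultures given vehicle only.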 The note with it: S. cerevisiae sgs1 mgt1 strain, at 50.0 µM, stronger effect = higher value. Put shortly:
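Percent growth inhibition was derived by comparing compound-exposed mutant yeast with vehicle-exposed cultures. The strain carries alterations in DNA damage repair.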

Test [4] in a line: NCI Yeast Anticancer Drug Screen. Data for the cln2 rad14 strain (AID 165).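 Further: 0% = growth equal to vehicle treated cultures.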 The note with it: S. cerevisiae cln2 rad14 strain, at 50.0 µM, stronger effect = higher value. Put shortly: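 Yeast carrying cln2 and rad14 alterations (cell cycle control and DNA damage repair) were exposed to compounds. Growth inhibition was measured against vehicle-treated controls.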
The nature of test [5]: NCI Yeast Anticancer Drug Screen. Data for the bub3 strain (AID 167). The settings on record: S. cerevisiae bub3 mutant strain, at 50.0 µM, stronger effect = higher value. Put shortly: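 Screening used yeast with an engineered genetic alteration affecting cell cycle control. Compound-exposed cultures were compared with vehicle cultures, and reduced growth was taken as inhibition.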

The nature of test [6]: NCI Yeast Anticancer Drug Screen. Data for the mlh1 rad18 strain (AID 175). The settings on record: S. cerevisiae mlh1 rad18 strain growth inhibition; at 50.0 µM; stronger effect = higher value. Put shortly: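 Growth inhibition of the yeast strain was measured after compound exposure and expressed relative to vehicle-treated controls. The strain carries defined defects in DNA damage repair.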

Compounds without any hit were thinned out: in the full panel of roughly 79,000, 15% have a hit. Values without a mark were called inactive. Activity calls are given as the source filed them. No stated cut-off is given here; in the data, active means growth inhibition above about 70%; inactive means the rest.

Consider `CCCCCCCCN(CCCCCCCC)CC(O)c1cc(-c2ccccc2)nc2c(-c3ccccc3)cccc12` (stereo unspecified), for which the growth inhibition in test [1] is 46.8%; in test [2], 32.5%; in test [3] it was 49.2%; in test [4], 51.1%; in test [5], 26.1%; in test [6], 48.5%.

With `O=c1[nH]cc(Cl)cc1[N+](=O)[O-]`, the growth inhibition was 10.8% in test [1]; 3.95% in test [2]; -1.4% in test [3]; 2.3% in test [4]; -17.8% in test [5]; 1.7% in test [6].

On to `CC(=O)Oc1cc2c(cc1OC(C)=O)C(=O)c1cc3c(cc1C2=O)OCO3`, for which the growth inhibition in test [1] is -31.7%; in test [2], -10.9%; in test [3], -1.3%; in test [4], -17.2%; in test [5], -6.5%; in test [6] it was -12%.

In the case of `COc1ccc(/C=C2\CCCC(C(NO)c3ccc(OC)cc3)C2=NO)cc1` (stereo unspecified), the growth inhibition in test [1] is 13.6%; in test [2], -33.4%; in test [3], 26.8%; in test [4], 1.15%; in test [5] it was 22.8%; in test [6], 18.2%.

`O=C(O)c1cc(=O)[nH]c2ccccc12`: the growth inhibition in test [1] is -10.1%; in test [2], -5.7%; in test [3], 8%; in test [4], -0.95%; in test [5] it was 1.7%; in test [6], 14.9%.

In the case of `Cn1ccnc1CCc1ccc(F)cc1F`, the growth inhibition was -37.2% in test [1]; -20.8% in test [2]; -2.75% in test [3]; -0.15% in test [4]; -2.2% in test [5]; -22.2% in test [6].

As for `CC(=O)c1ccc(N=NN2CCCC2)cc1`, the growth inhibition in test [1] is 30.2%; in test [2], 8.35%; in test [3], 17.1%; in test [4], 31.4%; in test [5], 34.2%; in test [6], 2.7%.

Regarding `C[N+]([O-])(CCO)Cc1ccccc1` (stereo unspecified), the growth inhibition is -1.45% in test [1]; -17.8% in test [2]; -6.1% in test [3]; 0.95% in test [4]; 4.75% in test [5]; -14.3% in test [6].

Consider `Cc1c(C(=O)O)c(-c2ccc([N+](=O)[O-])cc2)c(C=O)n1-c1ccccc1`, for which the growth inhibition is -4.9% in test [1]; 10.9% in test [2]; 3.3% in test [3]; -8.5% in test [4]; 25.7% in test [5]; 22.9% in test [6].

For the compound `CCOC(OCC)C(C)(C)OC=O`, the growth inhibition was -9.2% in test [1]; -20.8% in test [2]; -7.7% in test [3]; 24.2% in test [4]; 10.6% in test [5]; 6.6% in test [6].

In the case of `CCOC(=O)C(C(=O)OCC)=C1N[C@H](C(=O)OCC)CS1`, the growth inhibition in test [1] is -0.8%; in test [2], -17.5%; in test [3] it was -15.8%; in test [4] it was 13%; in test [5] it was -6.7%; in test [6], -22.8%.

Turning to `CC(Oc1ccccc1)C(=O)NNC(=O)OC(C)(C)C` (stereo unspecified), the growth inhibition was -0.3% in test [1]; -21.9% in test [2]; -10.7% in test [3]; -0.75% in test [4]; -18.6% in test [5]; 3.9% in test [6].

As to `Cc1ccc(S(=O)(=O)OC2CCC3(C)C(=CCC4C3CCC3(C)C(C(C)CCCC(C)C)CCC43)C2)cc1` (stereo unspecified), the growth inhibition in test [1] was 51.8%; in test [2], 26.8%; in test [3] it was 49.8%; in test [4], 10.8%; in test [5] it was 2.5%; in test [6], 37.5%.

On to `CC1(CO)COC(=O)C(C)(C2(C)NC(C)(CO)COC2=O)N1` (stereo unspecified), for which the growth inhibition is 3.6% in test [1]; -17.6% in test [2]; -17.6% in test [3]; 13.1% in test [4]; -24.2% in test [5]; 4.05% in test [6].

Take `Cc1c2c(cc3c1[nH]c1ccccc13)C(c1ccc(F)cc1)=NCC2`: the growth inhibition in test [1] was -1.8%; in test [2] it was 5.55%; in test [3], 1.85%; in test [4], -51%; in test [5], -0.6%; in test [6] it was -2.45%.

For `Cc1cccc(Nc2nnc(Nc3cccc(C)n3)c3ccccc23)n1`, the growth inhibition in test [1] is -2.15%; in test [2] it was -4.5%; in test [3] it was -2.75%; in test [4], -4.25%; in test [5], -3.8%; in test [6], 4%.

On to `C=C(C)C(CCC)(C(=O)OCC)C(=O)OCC`, for which the growth inhibition in test [1] was 3.05%; in test [2], -9.15%; in test [3], 12.6%; in test [4], -4.3%; in test [5], -13.2%; in test [6], -14.1%.

For the compound `CC(C)C(NC(=O)C(=O)c1c[nH]c2ccc(Cl)cc12)C(=O)O` (stereo unspecified), the growth inhibition was -28.9% in test [1]; -9.55% in test [2]; -5.7% in test [3]; -10% in test [4]; -10.2% in test [5]; -1.95% in test [6].

`COc1c(Cl)cc([N+](=O)[O-])cc1C(=O)O`: the growth inhibition in test [1] is 6.4%; in test [2], 25.9%; in test [3] it was -3.55%; in test [4] it was -15.7%; in test [5], 15.6%; in test [6], 16.9%.

For the compound `CC(=O)Oc1c(C(C)(C)C)cc([N+](=O)[O-])c(C)c1[N+](=O)[O-]`, the growth inhibition in test [1] was 97% (active); in test [2] it was 97.3% (active); in test [3], 94.9% (active); in test [4] it was 74.2% (active); in test [5], 94% (active); in test [6], 95.2% (active).

In the case of `Nc1nc(Br)nc2ncn(C3CC(O)C(CO)O3)c12` (stereo unspecified), the growth inhibition in test [1] is 20.1%; in test [2] it was 3.8%; in test [3] it was 18.3%; in test [4], -2.25%; in test [5] it was -0.85%; in test [6], -4.9%.

The values are drawn from PubChem BioAssay (NCI).
